Assay results as given in ChEMBL document CHEMBL3988442, “University of Dundee, Small-Polar-MMV Screening Library” (2021).
About 13,000 (27%) of roughly 48,000 compounds showed an effect of 50% or more. Some of the results follow.

The compounds below were run on Wolbachia pipientis (assay: Anti-Wolbachia Cell-Based Screen). Conditions: 5 µM.
Format: functional
Set-up: scale not given: in the data most compounds retested in dose-response had high values

SMILES	Percent Effect [%]
Cc1nn(C)c(C)c1S(=O)(=O)N(CC(N)=O)CC(C)C	0.7063
CC(C)CCN1CCN(C(=O)c2cccnc2-n2cncn2)CC1	7.327
Cc1ccc(CN2CCn3c(CN(C)C(C)C)cnc3C2)s1.O=C(O)C(F)(F)F.O=C(O)C(F)(F)F	102.4
O=C(N1CCC(Oc2ccncc2)C1)C1(c2ccc(F)cc2)CC1 (configuration not stated)	-3.796
CCN(C)S(=O)(=O)N[C@H]1CN(c2ccc(F)cn2)C[C@@H]1C(C)C	1.28
COc1ccccc1C(O)CNC(=O)NCc1cccnc1OC (configuration not stated)	-5.086
O=C(O)c1ccc(N2CCC(Oc3ccc(Cl)cc3)CC2)nc1	7.355
COCc1nc(CN2C(=O)OC[C@@H]2C(C)C)no1	7.812
O=C(O)c1ccnc(SCC(F)(F)F)c1	103
CC(C)c1nnc(NC(=O)N2CCN(C)CC2c2ccccc2)s1 (configuration not stated)	2.354
COCCc1noc(CN2CCc3nn(C(C)C)c(=O)cc3C2)n1	0.5745
Cn1cccc1C(=O)N1C[C@@H]2CCCO[C@@H]2[C@H](N2CCOCC2)C1	10.78
O=C(c1ccco1)N1CCOCC2(C1)CN(c1ccccn1)C(=O)CO2 (configuration not stated)	92.62
CN(C(=O)c1ccccc1NCC(=O)O)C(C1CC1)C1CC1	114.3
Cn1ncnc1NS(=O)(=O)c1ccccc1	-4.376
O=C(O)c1cc2c(nc1-c1ccncc1)CCN(Cc1ccoc1)CC2	-1.034
CCc1cc(N(C)CCc2noc(C)n2)nc(N2CCOCC2)n1	-13.53
COCCn1cnnc1CCn1ccnc1-c1ccccc1Cl	-5.954
COc1c(CNCCNC(=O)c2ccco2)c(C)nn1C	8.194
COc1ccc(COCC(O)CN(C)c2ccc(C)cc2C)cc1 (configuration not stated)	10.8
CS(=O)(=O)N1CCCC12CCCN(S(=O)(=O)c1cccc(F)c1)C2 (configuration not stated)	85.55

SMILES	Percent Effect [%]
Cc1cccc(CS(=O)(=O)NCC(O)Cc2ccccc2)c1 (configuration not stated)	2.043
CC(NC(=O)NCc1cccc(N2CCCC2=O)c1)c1ccccc1 (configuration not stated)	10.19
CNC(=O)[C@@H]1CN(C(=O)COC)C[C@H]1c1ccnc(N2CCCC2)n1	103.6
CC(=O)NCc1ccc(C(=O)N2CCCc3c(F)ccc(C)c32)o1	-10.88
CCOc1ccc(CNCCCn2ccnc2)cc1OC	-15.55
CNCc1n[nH]c(=O)n1-c1ccccc1Oc1ccccc1	-7.871
Cc1cc(O)nc(C2CCCN(Cc3ccncc3)C2)n1 (configuration not stated)	-8.016
Cc1cc(CN2CCC(CNC(=O)CN3CCCCCC3)C2)[nH]n1 (configuration not stated)	4.399
Cc1ncc2c(n1)CCCC2NC(=O)c1ccncc1 (configuration not stated)	4.921
COc1ccc(CN2C[C@@H]3CN(Cc4ccoc4)C[C@@H]3C2=O)cc1.O=C(O)C(F)(F)F	-0.9609
NS(=O)(=O)Cc1ccc(CNc2cncc(-n3cccn3)n2)cc1	114
O=C(NCCCOc1cccnc1)c1cn(CCc2ccccc2)nn1	-0.6541
Cc1csc([C@@H]2C[C@@H]3CCN(C(=O)c4ccnnc4)C[C@H]3O2)n1	-12.9
Cc1ccccc1CCNC(=O)C1CC(=O)N(CC(F)(F)F)C1 (configuration not stated)	1.737
CN(C)C(=O)CN1CC[C@H]2CN(S(C)(=O)=O)C[C@@H]2C1=O.O=C(O)C(F)(F)F	-14.63
NCc1ccc(N2CCN(c3ncccn3)CC2)c(F)c1	3.698
CCc1nccn1CCNC1CCN(c2nc3ccc(Cl)cc3s2)CC1	-30.49
CSCc1nc(C(C)(C)NC(=O)OC(C)(C)C)no1	6.132
CC(=O)N1CCO[C@@H]2CN(C(=O)c3ccccc3)CC[C@@H]2C1	-4.476
Cn1cc(N2C(=O)C[C@@H]3[C@@H]2CCN3C(=O)c2ccco2)cn1	-4.812
Cc1csc(CN(C)C(=O)c2cccc(CCC(C)(C)O)c2)n1	-10.56

SMILES	Percent Effect [%]
Cc1nc(CNC(=O)NC2CCCN(c3ncccn3)C2)cs1 (configuration not stated)	115.1
COC(=O)c1cc(C(=O)N2CCc3ccc(F)cc3C2C)ccn1 (configuration not stated)	-4.117
Cc1nnc(CN(C)S(=O)(=O)c2ccc(Br)cc2Cl)n1C	5.813
COc1cc(Cl)cc(CN2CCCC(N3CCCC3)C2)c1OC (configuration not stated)	116
Cc1ccc(CN2CCC3(CCC(=O)N3CC(=O)N(C)C)CC2)s1.O=C(O)C(F)(F)F	113.5
Cc1cccc(N2N=C(C(=O)NC(C)Cc3ccco3)CCC2=O)c1 (configuration not stated)	19.33
O=C(O)C(F)(F)F.O=C(O)C(F)(F)F.O=C1CCC2(CCN(Cc3ccc(F)cc3)CC2)N1CCN1CCCC1	100.3
CC(CNC(=O)c1cnc[nH]1)Oc1ccccc1Br (configuration not stated)	110.9
CCN(CC)c1ccc2ccc(C(=O)N3CCCCO3)cn12.O=C(O)C(F)(F)F	-8.466
CCN(CC)CCn1cc(NC(=O)Nc2ccccc2OC)cn1	2.741
COc1ccccc1CN1CCC(O)(Cn2ccc3ncccc32)CC1	82.78
CN(CCc1nc2ccccc2c(=O)[nH]1)CCC(F)(F)F	-6.377
O=C(CC1CC1)N1CCO[C@H]2[C@H](OCCCn3cccn3)CC[C@@H]21.O=C(O)C(F)(F)F	104.8
CN(C1CCCCC1)S(=O)(=O)N1CCN(Cc2ccon2)CC1	-9.326
O=C(NC1CCCCC1)N1CCCC1c1nnc2n1CCNC2 (configuration not stated)	105.9
O=S(=O)(NCC1(O)CCOc2ccccc21)c1ccc(Cl)s1 (configuration not stated)	-0.7436
Cc1ccc(N(C)[C@@H]2CC[C@@H]3CN(C(=O)C4CCOCC4)C[C@@H]32)nn1	186.8
OCC1(O)CCN(c2ncccc2C(F)(F)F)CC1	1.862
CC(C)C(=O)N1CCC2(CN(CC3CCCC3)C2)C1.O=C(O)C(F)(F)F	-3.433
CNCC(=O)N1CCCC1c1nc(C(C)C)no1 (configuration not stated)	10.93
